Laboratory results: PubChem BioAssay AID1159580 (chemical genetic matrix, 2015)
Among all 5,500 compounds or so, about 2,000 (36%) were called active. Roughly 18% stayed inconclusive and do not appear here. Rule as the data show it: active = normalized growth mostly below about 0.91 (no sharp cut-off); inconclusive = no clear call, values can overlap the other calls; inactive = mostly above about 0.92. The list shows a part of the results.

Assay: chemical genetic growth profiling, strain panel (AID 1159580);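 also: tested at 20 µM; growth read once vehicle control cultures reached saturation at 30 °C; 1 = growth at the plate median or of vehicle wells; lower values mean less growth of the strain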
Settings: growth OD

Measured: normalized growth

CC1(C)OC(=O)NC1=O
inactive: S. cerevisiae deletion strains, locus YJR075W, strain HOC1, hits give low values 0.981 | S. cerevisiae deletion strains, locus YKL009W, strain mrt4, hits give low values 0.966 | S. cerevisiae deletion strains, locus YKL068W, hits give low values 0.988 | S. cerevisiae deletion strains, locus YKL085W, strain MDH1 (second series), hits give low values 1.06 | S. cerevisiae deletion strains, locus YKL085W, strain MDH1, hits give low values 1.06 | S. cerevisiae deletion strains, locus YKL160W, strain elf1, hits give low values 1.01 | S. cerevisiae deletion strains, locus YKR001C, strain vps1, hits give low values 1.01 | S. cerevisiae deletion strains, locus YKR026C, strain gcn3, hits give low values 0.994 | S. cerevisiae deletion strains, locus YKR091W, strain srl3, hits give low values 1.01 | S. cerevisiae deletion strains, locus YLL001W, strain dnm1, hits give low values 1.02 | S. cerevisiae deletion strains, locus YLL026W, hits give low values 1.01 | S. cerevisiae deletion strains, locus YLL041C, strain sdh2, hits give low values 1.01 | S. cerevisiae deletion strains, locus YLR027C, strain aat2, hits give low values 1.01 | S. cerevisiae deletion strains, locus YLR039C, strain RIC1, hits give low values 1.02 | S. cerevisiae deletion strains, locus YLR058C, strain SHM2, hits give low values 0.983 | S. cerevisiae deletion strains, locus YLR102C, strain apc9, hits give low values 0.981 | S. cerevisiae deletion strains, locus YLR113W, strain HOG1, hits give low values 1.02 | S. cerevisiae deletion strains, locus YLR221C, strain rsa3, hits give low values 0.991 | S. cerevisiae deletion strains, locus YLR258W, strain gsy2, hits give low values 1 | S. cerevisiae deletion strains, locus YLR262C, strain YPT6 (second series), hits give low values 1.03 | S. cerevisiae deletion strains, locus YLR262C, strain YPT6, hits give low values 0.97 | S. cerevisiae deletion strains, locus YLR268W, strain sec22, hits give low values 0.989 | S. cerevisiae deletion strains, locus YLR320W, strain mms22, hits give low values 0.975 | S. cerevisiae deletion strains, locus YLR330W, strain CHS5, hits give low values 0.996 | S. cerevisiae deletion strains, locus YLR342W, strain FKS1 (second series), hits give low values 1.04 | S. cerevisiae deletion strains, locus YLR342W, strain FKS1, hits give low values 1.02 | S. cerevisiae deletion strains, locus YLR357W, strain rsc2, hits give low values 1.03 | S. cerevisiae deletion strains, locus YLR370C, strain arc18, hits give low values 1.02 | S. cerevisiae deletion strains, locus YLR371W, strain rom2, hits give low values 0.98 | S. cerevisiae deletion strains, locus YLR384C, strain iki3, hits give low values 1.01 | S. cerevisiae deletion strains, locus YLR418C, strain cdc73, hits give low values 0.958 | S. cerevisiae deletion strains, locus YML016C, strain PPZ1, hits give low values 0.997 | S. cerevisiae deletion strains, locus YML032C, strain rad52, hits give low values 0.98 | S. cerevisiae deletion strains, locus YML120C, strain ndi1, hits give low values 1.02 | S. cerevisiae deletion strains, locus YML124C, strain tub3, hits give low values 0.983 | S. cerevisiae deletion strains, locus YMR058W, strain fet3, hits give low values 1.03 | S. cerevisiae deletion strains, locus YMR078C, strain ctf18, hits give low values 0.971 | S. cerevisiae deletion strains, locus YMR125W, strain sto1, hits give low values 1.05 | S. cerevisiae deletion strains, locus YMR129W, hits give low values 1.01 | S. cerevisiae deletion strains, locus YMR205C, strain PFK2, hits give low values 1.02 | S. cerevisiae deletion strains, locus YMR223W, strain ubp8, hits give low values 0.964 | S. cerevisiae deletion strains, locus YMR231W, strain pep5, hits give low values 1.01 | S. cerevisiae deletion strains, locus YMR263W, strain SAP30, hits give low values 0.981 | S. cerevisiae deletion strains, locus YMR307W, strain GAS1, hits give low values 1.05 | S. cerevisiae deletion strains, locus YNL067W, strain RPL9B, hits give low values 0.972 | S. cerevisiae deletion strains, locus YNL071W, strain lat1, hits give low values 1 | S. cerevisiae deletion strains, locus YNL153C, strain GIM3, hits give low values 0.989 | S. cerevisiae deletion strains, locus YNL183C, strain NPR1, hits give low values 0.975 | S. cerevisiae deletion strains, locus YNL209W, strain ssb2, hits give low values 0.996 | S. cerevisiae deletion strains, locus YNL233W, strain BNI4, hits give low values 0.983 | S. cerevisiae deletion strains, locus YNL248C, strain rpa49, hits give low values 1.07 | S. cerevisiae deletion strains, locus YNL250W, strain rad50, hits give low values 0.967 | S. cerevisiae deletion strains, locus YNL271C, strain bni1, hits give low values 0.966 | S. cerevisiae deletion strains, locus YNL298W, strain CLA4, hits give low values 0.971 | S. cerevisiae deletion strains, locus YNL307C, strain MCK1, hits give low values 0.983 | S. cerevisiae deletion strains, locus YNL322C, strain KRE1 (second series), hits give low values 1.01 | S. cerevisiae deletion strains, locus YNL322C, strain KRE1, hits give low values 1.01 | S. cerevisiae deletion strains, locus YNR049C, strain mso1, hits give low values 1.01 | S. cerevisiae deletion strains, locus YNR052C, strain pop2, hits give low values 0.971 | S. cerevisiae deletion strains, locus YOL006C, strain TOP1, hits give low values 0.926 | S. cerevisiae deletion strains, locus YOL012C, strain htz1 0.866 | S. cerevisiae deletion strains, locus YOL147C, strain pex11, hits give low values 0.973 | S. cerevisiae deletion strains, locus YOR001W, strain rrp6, hits give low values 1.02 | S. cerevisiae deletion strains, locus YOR061W, strain CKA2, hits give low values 0.994 | S. cerevisiae deletion strains, locus YOR069W, strain VPS5, hits give low values 0.991 | S. cerevisiae deletion strains, locus YOR070C, strain gyp1, hits give low values 0.999 | S. cerevisiae deletion strains, locus YOR080W, strain dia2, hits give low values 1.02 | S. cerevisiae deletion strains, locus YOR083W, strain WHI5, hits give low values 0.987 | S. cerevisiae deletion strains, locus YOR106W, strain vam3, hits give low values 1.03 | S. cerevisiae deletion strains, locus YOR136W, strain idh2, hits give low values 0.974 | S. cerevisiae deletion strains, locus YOR144C, strain elg1, hits give low values 0.976 | S. cerevisiae deletion strains, locus YOR184W, strain ser1, hits give low values 0.966 | S. cerevisiae deletion strains, locus YOR231W, strain MKK1, hits give low values 1.04 | S. cerevisiae deletion strains, locus YOR265W, strain rbl2, hits give low values 1.01 | S. cerevisiae deletion strains, locus YOR270C, strain vph1, hits give low values 1.07 | S. cerevisiae deletion strains, locus YOR290C, strain snf2, hits give low values 1.02 | S. cerevisiae deletion strains, locus YOR316C, strain cot1, hits give low values 0.98 | S. cerevisiae deletion strains, locus YPL051W, strain arl3, hits give low values 1.01 | S. cerevisiae deletion strains, locus YPL078C, strain atp4, hits give low values 1.01 | S. cerevisiae deletion strains, locus YPL106C, strain sse1, hits give low values 0.997 | S. cerevisiae deletion strains, locus YPL240C, strain hsp82, hits give low values 0.996 | S. cerevisiae deletion strains, locus YPL256C, strain CLN2, hits give low values 1.08 | S. cerevisiae deletion strains, locus YPR119W, strain clb2, hits give low values 0.977 | S. cerevisiae deletion strains, locus YPR141C, strain kar3, hits give low values 0.958 | S. cerevisiae deletion strains, locus YPR163C, strain tif3, hits give low values 0.982 | S. cerevisiae deletion strains, locus YPR167C, strain met16, hits give low values 0.972 | S. cerevisiae deletion strains, strain wtn01, hits give low values 0.982 | S. cerevisiae strains, strain wild type, hits give low values 0.998
